In PubChem BioAssay:
Unmarked numbers belong to inactive results. Calls of active or inactive are those of the source.

experiment: S. cerevisiae growth modulation with rapamycin, primary screen, strain BY4716, OD600, 96 h (AID 1091); conditions: higher = more signal, called active from +8 up or from −8 down; also: test concentration not given here

Going from `CN1C(=O)C2C=CC(C(O)c3ccc(I)cc3)N(N(c3ccccc3)c3ccccc3)C2C1=O` (configuration not stated) to `Cc1ccc(S[C@]2(C(=O)NCc3ccccc3)CC(=O)N(Cc3ccccc3Cl)[C@@H]2c2ccc(CO)cc2)cc1`, the z-score falls from 1.45 to 0.227.

Going from `C[C@]1(C(=O)O)c2ccccc2C(=O)N(Cc2cc(C(F)(F)F)cc(C(F)(F)F)c2)[C@H]1c1ccc(CO)cc1` to `O=C(NCC(F)(F)F)[C@@H]1c2ccccc2C(=O)N(Cc2cc(C(F)(F)F)cc(C(F)(F)F)c2)[C@H]1c1ccc(CO)cc1`, the z-score rises from -0.754 to -0.359.

Compared with `COC(=O)C(CC#Cc1ccc2c(c1)[C@]1(C(=O)N2)[C@H](C(N)=O)[C@H]2C(=O)O[C@H](c3ccccc3)[C@H](c3ccccc3)N2[C@@H]1c1ccccc1OCCO)C(=O)OC`, `C=CCNC(=O)[C@@H]1[C@H]2C(=O)O[C@H](c3ccccc3)[C@H](c3ccccc3)N2[C@H](c2ccc(OCCO)cc2)[C@@]12C(=O)Nc1ccc(C#CCNC(N)=O)cc12` is lower in z-score: 5.37 for the first, 1.92 for the second.

First: COC(=O)[C@@]1(Cc2ccc(F)cc2)[C@H]2c3cc(C(=O)N(C)C)n(Cc4ccc(C(F)(F)F)nc4)c3C[C@H]2CN1C(=O)c1ccccc1
Second: COC(=O)[C@@]1(Cc2ccc(F)cc2)[C@H]2c3cc(C(=O)N4CCCC4)n(Cc4ccc(C(F)(F)F)nc4)c3C[C@H]2CN1C(=O)c1ccccc1
The z-score of the first is higher: 4.36 for the first, 3.82 for the second.

First: CCN1C(=O)C2CC(=O)C3C(CN(S(=O)(=O)c4ccc(C)cc4)C3c3ccc(C)cc3)C2C1=O (configuration not stated)
Second: CC(CO)N1C(=O)[C@@H]2[C@H]3C(=O)OCC=C[C@H]3OC23C=CCN(c2ccc4ccccc4c2)C(=O)[C@@H]13 (some centres not stated)
The z-score of the first is higher: 0.627 for the first, -0.128 for the second.

Going from `C=C[C@H](OC)[C@@H](O)c1ccc(OC)c(O)c1` to `C=C(C(=O)CC[C@@H](OC(=O)c1cccnc1)c1cccc(OCCO)c1)C(C)C`, the z-score rises from -0.0251 to 1.04.

Compared with `CCCCCN1CC=CC23O[C@@H]4/C=C\CCCOC(=O)C4[C@H]2C(=O)N(CCCCCO)[C@@H]3C1=O` (some centres not stated), `CCCCN1CC=CC23O[C@@H]4/C=C\CCC(C)OC(=O)C4[C@H]2C(=O)N(CCO)[C@@H]3C1=O` (some centres not stated) is higher in z-score: -1.39 for the first, -1.2 for the second.

Compared with `CC(C)C[C@H]1NC(=O)CNC(=O)[C@@]23C(=O)N[C@@H](Cc4ccccc4)C2[C@H](C)[C@@]2(C)O[C@H]2C3/C=C/C/C=C\CNC1=O` (some centres not stated), `COC(=O)[C@H](Cc1ccccc1)N1CC(C)(OC)O[C@@H](Cc2ccccc2)[C@H]1/C=C/C1CC1` (some centres not stated) is higher in z-score: -0.612 for the first, -0.184 for the second.

First: CC(C)[Si](C#Cc1ccccc1)(O[C@H](c1ccccc1)c1cn(Cc2ccccc2)nn1)C(C)C
Second: COc1cc(Cc2cc3c(c(CCc4ccccc4)n2)[Si](C(C)C)(C(C)C)O[C@H]3c2ccccc2)cc(OC)c1OC
The z-score of the first is lower: -2.28 for the first, -0.549 for the second.

Compared with `O=C/C=C/c1ccc(-c2ccccc2)cc1`, `CCCCC(=C=CC[C@@H](O)c1ccccc1OCCO)C[C@@H](O)c1ccccn1` is higher in z-score: -5.08 for the first, -1.14 for the second.

Going from `COc1cc(CO)cc(I)c1O[C@H]1C=C(C(=O)NCCO)C[C@@H](N(CCN2CCOCC2)C(=O)C2CCCO2)[C@@H]1O` (some centres not stated) to `COCCOC(=O)N1C(=O)[C@@]2(c3cc(C#CCNC(N)=O)ccc31)[C@H](c1ccccc1OCCO)N1[C@H](c3ccccc3)[C@H](c3ccccc3)OC(=O)[C@H]1[C@@H]2C(=O)N1CCCCCCC1`, the z-score rises from 0.0665 to 2.37.

First: CC(C)C[C@@H]1NC(=O)[C@H]2C[C@@H](C(=O)O)[C@@H](c3cccc(OCCO)c3)N2C1=O
Second: Cc1cccc([C@H]2C[C@H]3C(Br)=C[C@@]2(CO)C(=O)[C@]32CO2)c1
The z-score of the first is higher: -0.529 for the first, -0.75 for the second.

Compared with `C=CCNC(=O)[C@@H]1[C@H]2C(=O)O[C@H](c3ccccc3)[C@H](c3ccccc3)N2[C@H](c2ccc(O)cc2)[C@@]12C(=O)Nc1ccc(C#CC3=CCCCC3)cc12`, `COCCOC(=O)N1C(=O)[C@@]2(c3cc(C#CCCO)ccc31)[C@H](C(=O)N1CCN(c3ncccn3)CC1)[C@H]1C(=O)O[C@H](c3ccccc3)[C@H](c3ccccc3)N1[C@@H]2c1ccc(OCCO)cc1` is higher in z-score: 1.74 for the first, 5.64 for the second.

With `CCOC(=O)C1=CCC(c2ccncc2)N(S(=O)(=O)c2ccc(C)cc2)C1` (configuration not stated) the z-score was 8.79 (active).
